# Bioassay records: PubChem, National Center for Advancing Translational Sciences (NCATS)
# IL-1B inflam inh = qHTS for Inhibitors of Inflammasome Signaling: IL-1-beta AlphaLISA Primary Screen; THP-1 LPS/ATP IL-1B secretion, AlphaLISA, 16 h; active compounds read low; activity change, % at 57.5 µM; AID 743279, 2014; actives 4.7% (n = 360,000); in the data active = activity change below about -50%; inconclusive = mostly about -30% to -49%; also: % is scaled to controls: 0 for no effect and ±100 for the full control effect
#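 Secreted IL-1B measured by AlphaLISA bead assay after 16 h compound exposure of THP-1 cells; compounds (final up to 57.5 uM) added 1 h before LPS (250 ng/mL) and ATP (1.25 mM) stimulation; lower signal means less secretion.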
# PINK1 modulator = A Quantitative High throughput Screen to Identify Chemical Modulators of PINK1 Expression. PINK1 immunofluorescence, high-content cytometry, 24 h. Potency, µM (highest dose often 76.6 µM), for the others: at the top dose activation (PINK1 increase), hits mostly activators. actives 0.2% (n = 410,000). AID 624263, 2012; active = well fitted activation curve with a large enough effect; inconclusive = small, poorly fitted or top-dose-only effect; cell line not stated here; also: potency is read from the fitted curve at half-maximal effect; % of control where 0% means no effect; nearly all actives have a fitted effect of over 65% in size
#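 Stable cell line treated 24 h with compounds at 5 concentrations (CCCP controls), then fixed and immunostained for PINK1 plus nuclear and cell stains; PINK1 immunofluorescence quantified by laser-scanning microplate cytometry.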
# S2 tox = Viability Counterscreen for Primary qHTS for Inhibitors of ATXN expression; S2 cells (HEK-293 line with an ATXN2-luciferase reporter) viability, CellTiter-Fluor protease fluorescence, 24 h; Potency, µM (titrated, usually from 56.7 µM), most hits filed as cytotoxic; actives 0.49% (n = 400,000); AID 651635, 2014; also: potency is read from the fitted curve at half-maximal effect; nearly all actives have a fitted effect of over 40% in size
# MCF10A rerep = A quantitative high throughput screen for small molecules that induce DNA re-replication in MCF 10a normal breast cells; MCF 10A DNA re-replication, Hoechst nuclear intensity, 48 h; Potency, µM (titrated, usually from 46.1 µM), without a hit: at the top dose activity, positive = re-replication, most hits filed as activators; actives 2.9% (n = 350,000); AID 624296, 2012; also: potency is read from the fitted curve at half-maximal effect; % of control where 0% means no effect; nearly all actives have a fitted effect of over 50% in size
# SW480 rereplic = A quantitative high throughput screen for small molecules that induce DNA re-replication in SW480 colon adenocarcinoma cells; SW480 DNA re-replication, Hoechst DNA content imaging, 48 h; Potency, µM (top dose mostly 46.1 µM), for inactives: top-dose re-replication activation, usual class: activators; actives 1.8% (n = 340,000); AID 624297, 2012; also: potency is read from the fitted curve at half-maximal effect; % of control where 0% means no effect; nearly all actives have a fitted effect of over 55% in size
#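 Compounds, transferred as 23 nL by pin tool, were incubated with cells for 48 hr; DNA content per nucleus was then quantified by Hoechst staining and fluorescence plate imaging.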
# ATXN2 expr inh = Primary qHTS for Inhibitors of ATXN expression. HEK-293 ATXN2-luciferase reporter, luminescence, 24 h. Potency, µM (doses to about 57 µM), for inactives: at the highest dose activity change, negative = inhibition, actives largely listed as inhibitors. actives 0.72% (n = 360,000). AID 1745845, 2022; also: potency is read from the fitted curve at half-maximal effect; % is scaled to controls: 0 for no effect and ±100 for the full control effect; nearly all actives have a fitted effect of over 55% in size
#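 ATXN2-luciferase reporter cells (luciferase flanked by upstream and downstream ATXN2 gene portions) were treated 24 h at 37 °C with compounds at up to 57 uM. SteadyGlo luminescence gave expression; GF-AFC fluorescence gave viability.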
# An asterisk follows results filed as active; i = inactive; ? = inconclusive; / = not tested or not shown; [ ] = remark or other dose. The list is not random: actives were taken first. Their share in the collection is about 7.1%. Unless noted, calls follow the shape of the dose curve; as a rule, active = well fitted curve in the direction sought with a large enough effect; inconclusive = small, poorly fitted or top-dose-only effect, or another doubt; inactive = no such curve, though single readings can be large; an effect the other way counts as inactive or inconclusive.
SMILES,IL-1B inflam inh,PINK1 modulator,S2 tox,MCF10A rerep,SW480 rereplic,ATXN2 expr inh
CCN(CC)CCOC(=O)c1ccc(NC(=O)CCCN2C(=O)S/C(=C/c3ccc(OC)cc3)C2=S)cc1,-69.0*,-0.2%,?,?,22.4µM*,7.08µM*
N#C/C(=C\c1ccc(O)cc1)c1nc2ccccc2o1,-2.4,?,i,?,1.3%,20.5%
CCCCn1nnnc1C(c1ccccc1OC(F)(F)F)N1CCN(C/C=C/c2ccccc2)CC1 (centres undefined),?,-0.2%,?,/,/,-25.2%
CCOc1cc(C)c(S(=O)(=O)Nc2ccc3cn[nH]c3c2)cc1C,-69.6*,/,i,-2.0%,-1.0%,4.1%
Cc1cccc(C(=O)N2CCc3cc(CNC(=O)c4ccc(Br)o4)ccc32)c1,/,-0.1%,/,/,/,/
COc1cccc(N=c2oc3cc(O)ccc3cc2C(=O)NCC2CCCO2)c1 (centres undefined),-86.5*,1.9%,?,?,5.3%,-5.0%
N#Cc1ccc(-c2ccc(OCC(=O)Nc3cccnc3)cc2)cc1,-52.1*,0.4%,i,10.8%,-2.0%,-33.9%
COc1ccc(CCNc2ncnc3cc(OC)c(OC)cc23)cc1OC,-73.1*,0.1%,i,10.0%,?,-30.4%[11.3 µM]
O=C(N=Nc1c(O)n(Cc2ccccc2)c2ccccc12)c1ccc(O)cc1,?,4.1%,?,6.3%,-9.7%,55.2%
CCCCn1c(N)c(N(CCOC)C(=O)COC(=O)c2ccccc2NCCO)c(=O)[nH]c1=O,14.0,0.7%,i,3.7%,-2.1%,3.0%
COc1ccc(Br)cc1CNC(=O)C1CCN(c2nnc(-n3cccc3CNc3ccc(C)cc3)s2)CC1,/,-0.4%,/,/,/,/
O=C(Nc1nc(-c2cccs2)c(-c2ccccc2)s1)c1ccco1,-53.6*,5.0%,?,?,1.0%,2.2%
CC(=O)c1ccc(F)c(-c2cc(C)cc3c2OC(CNC(=O)Cc2ccc4c(c2)OCO4)C3)c1 (centres undefined),/,0.6%,i,/,/,/
Cc1cc(C)c(Cn2c(=O)n(CCCCCC(=O)NCc3ccc4c(c3)OCO4)c(=O)c3sccc32)c(C)c1,/,0.8%,/,/,/,/
CCN(CC)Cc1c(O)ccc2c([N+](=O)[O-])c(C)n(-c3ccc(OC)cc3)c12,-74.8*,-2.1%,i,6.8%,2.6%,-22.6%
CCC(C(=O)N1CCCC1)n1nc(C)c2c(C)n(-c3ccccc3)nc2c1=O (centres undefined),-0.5,0.4%,i,-0.4%,20.6µM*,1.0%
Cc1ccc(C)c(CN2CCC(CNC(=O)Nc3ccc(C)c(C)c3)CC2)c1,-64.1*,10.0%,i,?,?,?
CCOc1cc(CN2CCCC(N3CCN(c4ccc(F)cc4)CC3)C2)ccc1OC (centres undefined),-29.5,-0.6%,i,4.11µM*,-47.0%,-28.0%
Cc1ccc(N=C2NC(=O)/C(=C/c3cccnc3)S2)c(C)c1,?,-2.8%,i,?,-2.6%,-33.0%
COc1ccccc1N(CC(O)COc1ccc(C)cc1)S(=O)(=O)c1ccccc1 (centres undefined),-93.3*,4.7%,i,?,-1.4%,2.0%
COC(=O)c1c(NC(NC(=O)c2ccccc2)(C(F)(F)F)C(F)(F)F)sc2c1CCN(C)C2,11.3,-0.5%,i,?,0.517µM*,2.5%
COc1cccc(Oc2cnc(N)nc2-c2ccc(OC)cc2O)c1,23.0,-3.5%,i,6.51µM*,7.31µM*,-9.6%
CCn1cc(S(=O)(=O)c2cc(C)cc(C)c2)c(=O)c2cc(F)c(N3CCCC3)cc21,/,13.7%,/,/,/,/
O=C(CSc1nc(Nc2ccccc2)nc(N2CCOCC2)n1)Nc1ccc2c(c1)OCCO2,?,0.2%[38.3 µM],i,18.4µM*,-2.6%,1.7%
COc1ccccc1C1c2c(-c3ccc(Cl)cc3)n[nH]c2C(=O)N1c1ccc(C)cc1 (centres undefined),/,15.1%,/,/,/,?
SMILES,IL-1B inflam inh,PINK1 modulator,S2 tox,MCF10A rerep,SW480 rereplic,ATXN2 expr inh
Cc1cc(=O)oc2cc(NC(=O)c3cccc(S(=O)(=O)N(C)C)c3)ccc12,-4.2,12.7%,i,1.2%,0.9%,-13.8%
OCCN1CCN(Cc2cc(Cl)c3cccnc3c2O)CC1,72.1,-5.0%[38.3 µM],i,?,3.26µM*,22.4µM*
Cc1nn(Cc2ccccc2)c(Cl)c1/C=C/C(=O)OC(C(=O)NC(N)=O)C(C)C (centres undefined),3.0,5.2%,i,6.51µM*,-39.1%,-21.3%
CCc1ccc2oc(-c3ccc(C)c(NC(=O)c4ccc(C#N)cc4F)c3)nc2c1,/,0.1%,i,/,/,69.9%
CCOc1ccc(NC(=S)Nc2ccc(OCc3ccccc3)cc2)cc1,-9.8,2.5%,i,-1.6%,1.8%,9.3%
CCN1CC(CN(C)Cc2cn(-c3ccc(C)cc3)nc2-c2cccc(C)c2)CC1=O (centres undefined),-86.2*,2.1%,i,7.6%,0.0%,0.0%
COc1ccc(-c2nc3cnc(Oc4cccc(Cl)c4)nc3n(C[C@H]3CCCO3)c2=O)cc1,/,-1.3%,/,/,/,/
CCOC(=O)c1sc2ccccc2c1S(=O)(=O)NCc1ccccc1OC,/,2.0%,i,/,/,-0.4%
COc1ccc(N2CCc3c(C)nc4c(OC)cc(OC)cc4c32)c(OC)c1,-58.3*,?,?,25.9µM*,?,?
Cc1c(F)c(N2CCNC(C)C2)cc2c1c(=O)c(C(=O)O)cn2C1CC1 (centres undefined),/,/,i,10.7%,4.9%,10.3%
COCc1ccc(CN2Cc3ccccc3OC(c3ccccc3F)C2)o1 (centres undefined),/,-0.6%,i,/,/,/
Cc1ccc(NC(=O)C2CCCN(c3ncnc4c3nc3n4CCCCC3)C2)c(Br)c1 (centres undefined),/,1.7%,i,/,/,-3.8%
Cc1cc(-c2ccc(S(=O)(=O)N(C)c3ccc(C)c(C)c3)s2)on1,23.7,7.8%,?,10.3µM*,?,/
CCCC1=Nc2cc(C(=O)N3CCN(c4ccccn4)CC3)ccc2Sc2ccc(C)cc21,-50.0*,3.1%,?,?,4.5%,-7.8%
Cc1ccc(C2CC(=O)N(Cc3ccc(F)cc3)c3c2c(C)nn3-c2nc(C)cc(C)n2)cc1 (centres undefined),/,6.2%,?,/,/,-25.5%
O=c1cc(-c2cccc3c2Sc2ccccc2S3)oc(N2CCOCC2)c1,/,/,/,/,/,-28.6%
CCCCn1c(N)c(N(CCC(C)C)C(=O)c2ccc(-c3ccc([N+](=O)[O-])cc3)o2)c(=O)[nH]c1=O,-15.7,?,/,?,22.5%,14.1µM*
Fc1ccc(-[n+]2nc(Nc3ccccc3)sc2-c2c(Cl)cccc2Cl)cc1,-93.6*,?,/,?,-44.4%[9.22 µM],?
Oc1ccc(Nc2ccc3ccccc3c2)cc1,?,2.6%,i,?,23.2%,-4.1%
